# KLF5 inhibitor – KLF5 expression inhibitors, primary screen, DLD-1 cells, luminescence. DLD-1 KLF5 promoter-luciferase reporter. inhibition, % at 5 µM. 290,000 compounds, 0.23% hits;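 active = inhibition above a per-plate limit of that plate's mean compound inhibition plus 3 SD, cut at about 60% in these data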;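 note: 0% = DMSO wells and 100% = LY294002 at 200 µM; higher means less KLF5 promoter-driven luciferase light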
# Ba/F3 V617F tox – reduced viability of JAK2V617F-dependent Ba/F3 cells, primary screen, JAK2V617F inhibitor project, cell-based, Ba/F3 EpoR-JAK2V617F, luminescence; ATP luminescence; inhibition, % at 5.6 µM; 220,000 compounds, 1.1% hits; AID 1446, 2008;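 active = inhibition above the campaign mean plus 3 SD over all tested compounds, cut at about 24% in these data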;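 note: cytokine-independent growth of Ba/F3 cells driven by EpoR plus mutant JAK2; 0% = DMSO-treated cells and 100% = JAK inhibitor I control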
# BaF3 parental – parental Ba/F3 cell viability inhibition, counter-screen for JAK2V617F inhibitor project, murine pro-B, CellTiter-Glo luminescence; CellTiter-Glo ATP luminescence; inhibition, % at 5.6 µM; AID 1486, 2009; 220,000 compounds, 1.1% hits;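 active = inhibition above a per-campaign cutoff, the mean inhibition of all tested compounds plus 3 SD, cut at about 27% in these data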;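 note: 0% = DMSO wells and 100% = JAK Inhibitor I control wells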
# IEC-6 tox – cytotoxicity in IEC-6 intestinal epithelial cells, primary screen, cytotoxicity control for KLF5 inhibitor project, cell-based, luminescence; IEC-6 cytotoxicity, luminescence viability; inhibition, % at 5 µM; 290,000 compounds, 0.78% hits; in the data active = inhibition above about 22%;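 note: 0% = plate median of test compound wells and 100% = cytotoxic reference compound wells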
# aSyn 5UTR inh – MLPCN primary screen, SNCA 5' untranslated region | alpha-synuclein 5'UTR reporter, inhibitor activity | inhibition, % (tested at 7.5 µM) | 300,000 compounds, 0.82% hits | AID 1813, 2009; in the data active = inhibition above about 60%;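 note: H4 neuroglioblastoma cells stably carrying SNCA 5'UTR luciferase fusion; 0% = DMSO wells and 100% = positive control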
# APP transl inh – inhibitors of APP translation via 5'UTR reporter, primary screen, APP 5'UTR luciferase, SH-SY5Y cells; SH-SY5Y APP 5'UTR-luciferase reporter, luminescence; inhibition, % at 2 µM; 190,000 compounds, 0.82% hits; AID 1285, 2008;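 active = inhibition above a set limit, derived from the sample mean plus 3 SD, cut at about 45% in these data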
# * = called active by the depositor; x = not tested or not shown. Most compounds without a hit are left out; they make up all but 2.2% or so of the library.
SMILES,KLF5 inhibitor,Ba/F3 V617F tox,BaF3 parental,IEC-6 tox,aSyn 5UTR inh,APP transl inh
CCNC(=S)N=Nc1c(O)n(Cc2ccc(Cl)cc2)c2ccccc12,-17,-1,2,-4,-25,0
Cc1cc(C)c2nc(NNC(=O)c3ccc(S(=O)(=O)N4CCCC(C)C4)cc3)sc2c1 (stereo unspecified),24,-4,5,7,73*,7
C=CCNc1cc(N2CCCC2)ccc1[N+](=O)[O-],-4,3,6,7,35,57*
O=C(O)CCC(=O)Nc1ccc(C(=O)OC2CCCCC2)cc1,-19,2,5,4,49,17
CC1CCC(C(C)C)C(OCC[N+](C)(C)C)C1 (stereo unspecified),3,37*,42*,4,-11,12
CN1/C(=C\C(=O)CN2C(=O)NC3(CCCCCC3)C2=O)C(C)(C)c2ccccc21,-28,41*,46*,2,13,16
CCN1CCC(CNCc2cn(-c3ccc(OC)cc3)nc2-c2ccccc2Cl)C1 (stereo unspecified),2,15,10,0,-44,4
COc1cccc(OC)c1C(=O)NCCc1ccccc1,x,x,x,x,10,x
O=C(N/N=C/c1ccc([N+](=O)[O-])o1)c1ccc2c(c1)OCO2,-17,x,x,1,94*,x
O=C(Nc1ccc(F)c(Cl)c1)N1CCCCCC1,-92,x,x,3,-75,x
CC(C)(C#N)NC(=O)C1CCCN1S(=O)(=O)c1ccc2ccccc2c1 (stereo unspecified),-26,x,x,0,-24,x
Cc1oc2c(c1C(=O)N1CCC(C)CC1)C(=O)c1ccccc1C2=O,-23,0,8,-1,83*,34
CCCOc1ccc(C(=O)NNC(=S)NC(=O)CC)cc1,-6,5,1,8,85*,-2
Cc1ccc(NC2=CC(=O)C(=O)c3ccccc32)cc1,-57,4,10,2,103*,-30
Cc1nc(SCCC(=O)O)c2cc(-c3ccccc3)sc2n1,32,x,x,5,67*,x
Fc1ccc(-n2nnc(-c3cnc4ccccc4c3)n2)cc1,-72,1,-1,7,94*,-98
COc1cc(/C=N/NC(=O)C(Cc2c[nH]c3ccccc23)NC(=O)OCC(C)C)cc([N+](=O)[O-])c1O (stereo unspecified),27,4,6,2,11,-3
CCCCc1ccc(/C(C)=N/Nc2cc(N3CCOCC3)nc(C)n2)cc1,-7,x,x,4,-6,x
O=C(CSc1n[nH]c(-c2ccc(Cl)cc2Cl)n1)Nc1ccccn1,-23,0,6,0,-1,38
O=C(Nc1nnc(C2CC2)o1)c1ccc(S(=O)(=O)N2CCCc3ccccc32)cc1,x,x,x,x,63*,-8
N#CC1=C(N)Oc2cc(N)ccc2C1c1ccccc1Cl (stereo unspecified),-31,x,x,-8,-5,x
COc1ccc2cc(C)c3nnc(SCC(=O)Nc4nc(-c5ccccc5)cs4)n3c2c1,-11,-1,3,-2,13,6
CCC(=O)N1CCc2cc(S(=O)(=O)NCCCN3CCN(Cc4ccccc4)CC3)ccc21,-26,-3,2,-1,10,-22
CCn1c(CN2CCN(C(c3ccccc3)c3ccccc3)CC2)nc2c1c(=O)n(C)c(=O)n2C,-39,x,x,-6,10,x
CCCCn1c(=O)[nH]c(=O)c2c1nc(CN1C(=O)c3ccccc3S1(=O)=O)n2CCC,-24,0,3,-6,-1,-19
SMILES,KLF5 inhibitor,Ba/F3 V617F tox,BaF3 parental,IEC-6 tox,aSyn 5UTR inh,APP transl inh
Cc1c(CCC(=O)O)c(=O)oc2cc3oc4c(c3cc12)CCCC4,-15,-2,1,2,68*,x
O=S(=O)(Nc1nc2ccccc2nc1Cl)c1cccc(C(F)(F)F)c1,20,x,x,-3,4,x
CCCCCCOc1ccc(OC(=O)c2ccncc2)cc1,-29,44*,32*,13,-38,-3
Cc1ccc(Nc2c(-c3ccccn3)nc3ccc(C)cn23)cc1,6,4,2,-1,36,60*
CC(C)CC(NC(=O)C(NC(=O)C1CCC(=O)N1C(=O)OCc1ccccc1)C(C)C)C(=O)N1CCCC1C(N)=O (stereo unspecified),5,x,x,-6,6,x
COc1cccc(C(=O)C2CCCN(C(=O)c3cccc(C#CC(C)(C)O)c3)C2)c1 (stereo unspecified),-5,1,-2,4,14,-32
COC(=O)c1ccc2c(c1)C(C)(C)C(/C=C/c1ccc(OC)c(OC)c1OC)=[N+]2C,6,2,6,11,102*,29
COc1ccccc1-n1nc(C(=O)O)c2ccccc2c1=O,-52,-3,69*,-3,7,-14

# Screening results (PubChem)
